# Source: PubChem
# TDP1 cell noCPT – qHTS for Inhibitors of human tyrosyl-DNA phosphodiesterase 1 (TDP1): qHTS in cells in absence of CPT; DT40 Tdp1-/- hTDP1 cells, no CPT, ATP luminescence, 48 h; AID 686978, 2013; Potency, µM (highest dose often 46.2 µM), inactives show top-dose activity change, negative = growth inhibition, actives largely listed as inhibitors; 420,000 tested, 15% active; further: nearly all actives have a fitted effect of over 55% in size
#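 No-CPT arm: Tdp1-/-;hTDP1 DT40 cells (400/well) plus compounds, incubated ≥48 hr at 37 °C. Readout CellTiter-Glo luminescence.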
# TDP1 block – qHTS Assay for Inhibitors of Tyrosyl-DNA Phosphodiesterase (TDP1); recombinant TDP1, AlphaScreen DNA substrate cleavage; Potency, µM (series often up to 130 µM), without a hit: at the top dose activity change, negative = inhibition, usual class: inhibitors; 350,000 tested, 0.28% active; further: nearly all actives have a fitted effect of over 40% in size
#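 AlphaScreen read-out: signal falls as enzyme removes the 3' tyrosine-FITC from a 5'-biotinylated DNA oligo (15 nM, 5 min, RT). Enzyme was E. coli-made recombinant Tdp1 at 1 nM, exposed to compound for 15 min beforehand; beads 10 ug/ml, 10 min.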
# VDR inh – Inhibitors of the vitamin D receptor (VDR): qHTS; Vitamin D3 receptor (Homo sapiens), P11473; VDR-SRC2-3 peptide fluorescence polarization, 2 h; Potency, µM, without a hit: max response, negative = inhibition, most hits filed as inhibitors; 400,000 tested, 0.93% active; AID 504847, 2011
# Target sequence (P11473 whole entry, looked up): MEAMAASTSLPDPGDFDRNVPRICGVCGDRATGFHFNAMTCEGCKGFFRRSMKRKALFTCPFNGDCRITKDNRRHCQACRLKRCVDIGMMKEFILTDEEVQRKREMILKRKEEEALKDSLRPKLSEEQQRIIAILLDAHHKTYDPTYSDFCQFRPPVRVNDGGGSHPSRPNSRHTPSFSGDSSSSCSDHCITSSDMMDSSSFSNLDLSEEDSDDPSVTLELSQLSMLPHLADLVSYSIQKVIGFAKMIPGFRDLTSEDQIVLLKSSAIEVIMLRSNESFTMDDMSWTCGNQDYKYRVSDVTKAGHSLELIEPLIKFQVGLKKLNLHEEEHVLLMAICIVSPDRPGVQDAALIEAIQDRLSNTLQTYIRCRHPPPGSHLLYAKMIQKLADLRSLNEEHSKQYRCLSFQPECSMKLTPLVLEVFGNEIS
#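 The screen uses fluorescence polarization to detect compounds that interfere with recruitment of the SRC2-3 coactivator peptide to VDR; plates are read after 2 h at room temperature.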
# TDP1 cell CPT – qHTS for Inhibitors of human tyrosyl-DNA phosphodiesterase 1 (TDP1): qHTS in cells in presence of CPT | chicken DT40 Tdp1-/-;hTDP1 cells + 20 nM CPT, ATP luminescence, 48 h | Potency, µM (doses to about 46.2 µM), for inactives: top-dose activity change, negative = growth inhibition, usual class: inhibitors | 420,000 tested, 12% active | AID 686979, 2013; further: nearly all actives have a fitted effect of over 55% in size
#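 Chicken DT40 Tdp1-/- cells stably complemented with human TDP1 were seeded at 400 cells/well in medium containing 20 nM camptothecin, exposed to pin-transferred compounds, and grown at 37 °C for at least 48 hr. Viability was read as ATP luminescence.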
# PLK1 PBD inh – qHTS for Inhibitors of PLK1-PDB (polo-like kinase 1 - polo-box domain): Primary Screen; AID 720504, 2013; 360,000 tested, 2.8% active; Potency, µM, for inactives: max response, negative = inhibition, usual class: inhibitors; Serine/threonine-protein kinase PLK1 (Homo sapiens), P53350; Plk1 PBD binding of FITC phosphopeptide, fluorescence polarization; further: series mostly up to about 57 µM; nearly all actives have a fitted effect of over 65% in size
# KAT2A inh – qHTS Assay for Inhibitors of GCN5L2. Potency, µM (highest dose often 58.9 µM), inactives show at the top dose activity change, negative = inhibition, usual class: inhibitors. AID 504327, 2011. 390,000 tested, 0.21% active. GCN5L2 HAT assay, ThioGlo1 CoA-SH fluorescence
#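 Free CoA generated was detected with ThioGlo1 (50uM) fluorescence at Ex340nm/Em540nm, read immediately and after 20 min at room temperature. Enzyme, 20 nM in HEPES pH 7.5 buffer, saw compounds 15 min before adding 75uM H3(1-25) peptide and 70uM acetyl-CoA.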
# An asterisk follows results filed as active; ? = inconclusive; / = no result given; ! = a repeat was not active; [ ] = dose if it differs, or a comment. A selection: hits, their analogues and other compounds. The true share with any hit is near 18%. The call rests on the fitted dose curve; in most records, active means well fitted curve in the direction sought with a large enough effect; inconclusive means small, poorly fitted or top-dose-only effect, or another doubt; inactive means no such curve, though single readings can be large; an effect the other way counts as inactive or inconclusive. On the % scale 0 is the no-effect control and ±100 the full control effect; potency means the concentration at half of the fitted maximal effect.
SMILES,TDP1 cell noCPT,TDP1 block,VDR inh,TDP1 cell CPT,PLK1 PBD inh,KAT2A inh
CC1=C(C#N)c2nc(N)c(C#N)c(C)c2/C1=C\c1ccc(OCC(=O)O)c(Cl)c1,?,0%,-5%,-28%,8.4µM*,?
O=P(O)(O)OC(CO)CO,-1%,8%,1%,3%,/,-6%
CCCCCCn1cc(CN2CC(N3CCN(CCO)CC3)CS2(=O)=O)nn1 (configuration not stated),-17%,/,/,2%,-11%,/
CC(C)(O)C1CC[C@@]2(C)C3CCC4[C@@]5(C)CCCC(C)(C)C5C(O)C[C@]4(C)[C@]3(C)CC[C@@H]12 (some centres not stated),-3%,-9%[56.1 µM],1%,3%,/,-1%
Cc1cc(C(=O)O)c(C)n1-c1ccccc1,-15%,7%,-12%,-14%,-2%,?
CCCOc1cccc(C(=O)N(Cc2sccc2C)C2CCS(=O)(=O)C2)c1 (configuration not stated),13µM*,4%,22%,?,/,-3%
Cc1cc(=O)oc2cc(OCC(=O)Nc3c(Cl)cccc3C(F)(F)F)ccc12,13µM*,3%,-9%,?,-9%,-1%
COC(=O)c1ccccc1O,-8%,0%,6%,-11%,/,-21%
COc1ccc(OC)c(CNC(=O)CCC(=O)N2Cc3cccc(OC)c3Oc3ncccc32)c1,-22%,1%,-3%,1%,-1%,-5%
Cc1ccc(Cl)cc1N1CCN(C(=O)c2ccc(CS(=O)(=O)c3ccc(Br)cc3)o2)CC1,?,5%,-3%,?,/,-20%
COc1ccc(C2C=C(c3ccccc3)Nc3nc(NS(=O)(=O)c4ccc(C)cc4)nn32)cc1 (configuration not stated),-19%,11%,6%,-12%,/,-2%
N#CC1(NC(=O)CN2C(=O)c3ccc([N+](=O)[O-])cc3C2=O)CCCCC1,-2%,/,-6%,-3%,-3%,2%
COc1ccc(OC)c(C2SCCN2S(=O)(=O)c2cccc(C(F)(F)F)c2)c1 (configuration not stated),?,2%,-6%,16µM*,-15%,-13%
Cc1ccc(NC(=O)c2nc[nH]c2C(=O)Nc2ccccc2F)cc1,?,/,/,?,7%,/
COc1ccc(N=C2C(=Nc3ccc(OC)cc3)N(c3ccc(N(C)C)cc3)C(=S)N2c2ccc(OC)cc2)cc1,1µM*,8%,1%,0.65µM*,-1%,3%
CCOC(=O)CSc1n[nH]c(-c2ccco2)n1,2%,-7%,-26%,?,30µM*,-1%
CC(NC(=O)C(=O)NCCN1CCN(C(=O)c2ccc([N+](=O)[O-])cc2)CC1)c1ccccc1 (configuration not stated),-8%,0%,-8%,-1%,-3%,-17%
Cc1ccc(CN2C(=O)C3(SCC(=O)N3c3ccc(C)c(C)c3)c3ccccc32)cc1 (configuration not stated),/,-3%,8%,/,/,-17%
COc1ccc([N+](=O)[O-])cc1/C=N/Nc1nc(N2CCCCC2)nc(N2CCCCC2)n1,?,-1%,-20%,?,-11%,-10%
COc1ccc(N2CCN(C(=O)C3CCCN(S(=O)(=O)c4ccc5c(c4)oc(=O)n5C)C3)CC2)cc1 (configuration not stated),10µM*,6%,4%,12µM*,8%,-17%
COc1ccc(-n2c(=O)[nH]c3cc(C(=O)NCCc4ccccc4)ccc3c2=O)cc1OC,18µM*!,3%,-9%,?,0%,-11%
CCOc1ccc(N(CC(=O)NCCSCc2ccco2)S(=O)(=O)c2ccc(C)cc2)cc1,?,0%,16%,18µM*,-3%,-21%
CCc1c(C2(O)CCCCC2)[nH]c2ccc(C(F)(F)F)cc12,?,/,-16%,18µM*,0%,-11%
